# Laboratory results taken from PubChem BioAssay AID1259343 (VanderVen Lab, College of Veterinary Medicine, Cornell …, 2017).
# Among all 6,200 compounds or so, about 2,900 (47%) were called active. So high a share suggests a set chosen from earlier hits. Some of the results follow. Unmarked numbers belong to inactive results. No stated cut-off is given here; in the data, active means inhibition above about 50%; inactive means the rest.
# Experiment: Mycobacterium tuberculosis growth inhibition, primary screen (AID 1259343)
# Conditions: inhibition: at 10 µM, hits give high values; outcome: 10 uM
row,Compound,inhibition
1,O=S(=O)(Nc1ccc(OC(F)F)c(Cl)c1)c1ccc(Cl)s1,79.2% (active)
2,CCOC(=O)CCCNC(=O)CSc1n[nH]c(-c2ccc(Br)cc2)n1,74.5% (active)
3,Oc1ccccc1OCc1nc2ccccc2s1,54.7% (active)
4,O=C1OC2(CCCCC2)OC(=O)C1=CNc1ccc2ccccc2c1,48.9%
5,Fc1ccc(-c2nnn(Cc3ccccc3Br)n2)cc1,-14%
6,CC(C)c1nc(SCC(=O)N(C)CCOc2ccc(Cl)cc2)n[nH]1,34.8%
7,O=C(Cn1nnc(-c2ccccc2Cl)n1)Nc1ccc(I)cc1,32.1%
8,O=C(CSC1=NCCS1)N1c2ccccc2Sc2ccccc21,27.6%
9,Cc1cc(Br)c2c(c1)C1(OCCO1)C(=O)N2,-4.59%
10,Ic1ccc(OCCCn2cnc3ccccc32)cc1,70.5% (active)
11,Cc1ccc(C2=NN(C(=O)CN3CCc4ccccc4C3)C(c3ccccc3C)C2)c(C)c1 (stereo not given),40.4%
12,O=C(NCCOc1cc(N2CCCCC2)ncn1)Nc1ccccc1Cl,56% (active)
13,CC1CCc2nc(NC(=O)C3CCN(c4ncccn4)CC3)sc2C1 (stereo not given),90.3% (active)
14,ClC12CC3CC(C1)CC(c1nnc(-c4ccco4)o1)(C3)C2,12.4%
15,CCN(CC(=O)Nc1c(Cl)cccc1Cl)C(=O)CCn1c(=O)oc2cc(Cl)ccc21,-5.97%
16,O=S(=O)(Nc1cc(Cl)ccc1-n1cncn1)c1ccc(F)cc1,66% (active)
17,O=C(Cc1ccsc1)NCC12CC3CC(CC(C3)C1)C2,75.4% (active)
18,O=C(Nc1ccc2scnc2c1)C1CC(=O)N(CC2CC2)C1 (stereo not given),34.9%
19,COc1ccc(OCc2cc(C(=O)N(C)CC3CCCCO3)no2)c(Cl)c1 (stereo not given),inactive
20,CCc1nc2cc(NC(=O)CC3CCCCC3)ccc2o1,89.5% (active)
21,O=c1ccc(-c2ccc(Cl)cc2)nn1Cc1ccccc1F,70.5% (active)
22,CN1CCN(C2Cc3ccccc3Sc3ccc(Cl)cc32)CC1 (stereo not given),39.5%

row,Compound,inhibition
1,O=C(CCC1CCN(C(=O)CCc2ccccc2)CC1)Nc1ccc2c(c1)OCCO2,0.33%
2,O=C(NCCOc1cccc(C(F)(F)F)c1)c1ccc(Cl)c([N+](=O)[O-])c1,54.2% (active)
3,O=C(Nc1ccc(Oc2ccccc2)nc1)C1CCN(C(=O)c2cnsn2)CC1,93.8% (active)
4,Oc1cc(-c2cccc3c2Sc2ccccc2S3)cc2c1OCCNC2,22%
5,N#Cc1ncn(Cc2nc3scc(-c4ccc(Br)cc4)c3c(=O)[nH]2)n1,50.4% (active)
6,COc1cccc(C(=O)Nc2cc(C)nn2-c2nc(C)cc(=O)[nH]2)c1OC,101% (active)
7,COc1ccc(O)c(C=Nc2ccc3c(c2)OCO3)c1,65.5% (active)
8,O=C(CCn1cncn1)Nc1ccc2c(c1)CCC2,87.1% (active)
9,N#Cc1ccccc1Sc1ccc(C(N)=O)cc1,-41.2%
10,CCOC(=O)c1cc(-c2ccccc2)sc1NC(=O)CC(=O)OC,81% (active)
11,CC1CN(c2ccc(C(=O)NC(c3ccccc3)c3ccc(Cl)cc3)cn2)CCN1 (stereo not given),33.2%
12,Cc1cc(=O)[nH]c(-n2nc(C3CC3)cc2NC(=O)COc2ccc(Cl)cc2Cl)n1,100% (active)
13,Cc1cc(=O)[nH]c(=S)[nH]1,0.31%
14,O=C1c2ccccc2S(=O)(=O)N1c1ccc(Cl)cc1,60.5% (active)
15,COC(=O)c1sccc1NS(=O)(=O)c1cc(Cl)cc(Cl)c1,7.22%
16,O=S(=O)(Nc1ccccc1I)c1ccc(C(F)(F)F)cc1,41.5%
17,O=C(Nc1ccccc1OCCCc1ccccc1)C1CCOC1 (stereo not given),83% (active)
18,N#CC(=CC(Br)=Cc1ccccc1)c1nc(-c2ccccc2)cs1,82.4% (active)
19,COc1c(Cl)cc(C(=O)NCC(c2cccc(F)c2)N(C)C)cc1Cl (stereo not given),-3.98%
20,N#Cc1ccc(S(=O)(=O)N2CCN(c3ccccc3F)CC2)cc1,8.35%
21,CCCCCCCC(C)=NNc1nc2ccccc2s1,inactive
22,CC1CCc2c(sc3nc(C(C)C)nc(N4CCN(C(=O)Nc5c(Cl)cccc5Cl)CC4)c23)C1 (stereo not given),10.7%

row,Compound,inhibition
1,Fc1ccccc1-n1cc(-c2ccnc(NC3CCC3)n2)cn1,20.1%
2,CN(CCC(O)c1ccccc1)C(=O)c1ccc(Cl)s1 (stereo not given),13.2%
3,CC1NC(=S)N(c2ccc(C(C)C)cc2)C1=O (stereo not given),95.8% (active)
4,O=C1NC(=O)C(=Cc2cc(Br)c(Sc3ccc(Cl)cc3)o2)S1,85.2% (active)
5,CC1CCc2c(sc3nc(CN(Cc4ccccc4)CC(O)COCc4ccccc4)[nH]c(=O)c23)C1 (stereo not given),17.2%
6,Cc1ccc(F)cc1NC(=O)CN(C)Cc1ccccc1F,86.7% (active)
7,CCC1CCc2nc(NC(=O)Cc3c(C)noc3C)sc2C1 (stereo not given),36.4%
8,CC(=O)c1cc(CN2CCCC(C(=O)Nc3ccc(-c4cscn4)cc3)C2)cs1 (stereo not given),70.9% (active)
9,CN(Cc1ccc(C(N)=O)cc1)c1cccc(F)c1C#N,13.8%
10,COc1ccc(OCCCCOc2ccccc2)cc1,27.8%
11,CN(CC1=CC[C@H]2C[C@@H]1C2(C)C)Cc1nnc(-c2ccccc2)o1,39%
12,O=C(c1ccc(Oc2ccccc2)cc1)C1CCCN(C(=O)c2ccc3nccnc3c2)C1 (stereo not given),56% (active)
13,N#Cc1cccc(S(=O)(=O)Nc2cc(C(F)(F)F)ccc2-n2cccn2)c1,33.2%
14,Cc1cc(C)cc(C(=O)Nc2cc(C)nn2-c2nc(C)cc(=O)[nH]2)c1,100% (active)
15,Cc1c(C(=O)NC(C)c2cccc(Cl)c2)oc2c1C(=O)CCC2 (stereo not given),1.37%
16,COc1ccccc1-n1cc(-c2ccnc(N(C)Cc3cccc(C)n3)n2)cn1,29.4%
17,CN(CCCCCCCCCCN(C)C(=O)Oc1cccc([N+](C)(C)C)c1)C(=O)Oc1cccc([N+](C)(C)C)c1,49.3%
18,c1cc(-c2ccc3c(c2)CCO3)ccc1CNC1CCCC1,75% (active)
19,Cc1ccc(OCc2cc(C(=O)N(C)CC3Cc4ccccc4O3)no2)cn1 (stereo not given),inactive
20,c1ccc(-c2cn3c(n2)CCc2ccc4cccnc4c2-3)cc1,16.6%
21,O=c1cc(-c2ccccc2)nc2sc(Br)nn12,102% (active)
